Measured values published in PubChem BioAssay AID652115 (Broad Institute, 2013).
Screen size: about 330,000 compounds; about 3,800 (1.2%) were called active. This excerpt belongs to a sample that is enriched for actives. A number with no mark means an inactive call. No stated cut-off is given here; in the data, active means inhibition above about 15%; inconclusive means no clear call, values can overlap the other calls; inactive means below that.

The compounds below were run against NAD-dependent protein deacylase sirtuin-5, mitochondrial (Homo sapiens) (UniProt Q9NXA8) (assay: blockers of sirtuin-5 deacylase activity – biochemical, fluorescence imaging, single point, set 5, primary screen (AID 652115)). Details: Purified SirT5, succinyl-peptide AMC, trypsin-coupled fluorescence; at 15 µM; stronger effect = higher value.
Sequence of NAD-dependent protein deacylase sirtuin-5, mitochondrial (Homo sapiens) (Q9NXA8 whole entry, looked up): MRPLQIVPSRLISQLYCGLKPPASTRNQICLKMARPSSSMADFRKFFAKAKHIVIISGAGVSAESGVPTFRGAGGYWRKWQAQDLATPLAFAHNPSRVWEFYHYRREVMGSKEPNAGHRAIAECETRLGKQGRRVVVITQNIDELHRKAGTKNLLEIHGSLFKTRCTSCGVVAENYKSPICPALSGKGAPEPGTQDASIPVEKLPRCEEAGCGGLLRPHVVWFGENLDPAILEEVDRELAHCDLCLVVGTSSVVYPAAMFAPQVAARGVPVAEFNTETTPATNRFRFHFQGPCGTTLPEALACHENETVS

SMILES	inhibition
CC(=O)Nc1ccc(C(=O)C(Cc2ccccc2)N(C)C)cc1 (stereo not given)	18.6% (active)
COc1ccc(CN2C(=O)NC(=O)/C(=C\c3ccc(OC)c(OC)c3OC)C2=O)cc1	-0.842%
CC(Cc1ccccc1)NC=O (stereo not given)	-0.859%
O=C1NCN(c2ccccc2)C12CCN(C(c1cccs1)c1nnnn1C1CCCCC1)CC2 (stereo not given)	3.05%
S=C(NCCc1ccccc1)N1Cc2cc(N3CCOCC3)ccc2-n2nncc2C1	0.564%
COC(=O)C1=C(c2ccc(OCc3ccccc3)cc2)C[C@@H]2CC[C@H]1N2C(=O)NCc1cccc(F)c1	-8.66%
COc1cccc(N2C(=O)NC(=O)/C(=C\c3cn(C)c4ccccc34)C2=O)c1	-7.3%
COC(=O)[C@H]1[C@H](CO)[C@H]2Cn3c(cccc3=O)[C@H]2N1CC1CC1	0.308%
COc1ccc(N2C(=O)/C(=C/c3ccco3)C(=O)NC2=S)cc1	44.4% (active)
O=C(COC(=O)Cc1ccccc1)Nc1ccc(F)cc1	-1.48%
